# Results published in the supplement of paper PMC6555819.
# Assays:
# Test in all cases: PBM binding z-score (relative to random genomic background probes); higher = stronger binding; sequences stand for … in GC…GCGATTGACAGCGTAGAATGAAGG
# [1] = tested on: RARb homodimer (NR concentration 270 nM)
# How it was run: (§1)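 Ligand-free nuclear receptor dimers were bound for 1 h to custom Agilent 4×180K protein-binding microarrays. Detection used antibodies against each partner (one per run). Binding z-scores rest on regression-normalized fluorescence, with random background probes as the reference.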
# [2] = tested on: RARg:RXRa (NR concentration 270 nM, RXRa partner concentration 90 nM)
# How it was run: as §1
# [3] = tested on: RARg homodimer (NR concentration 270 nM)
# How it was run: as §1
# [4] = tested on: RXRa DBDmut IVT, anti-RXR (DBD mutation: RXRa K156A/R161A, NR concentration 90 nM)
# How it was run: as §1
# [5] = tested on: RXRa homodimer (NR concentration 180 nM)
# How it was run: as §1
# [6] = tested on: THRa:RXRa (NR concentration 90 nM, RXRa partner concentration 90 nM)
# How it was run: as §1
# [7] = tested on: THRa homodimer (NR concentration 90 nM)
# How it was run: as §1
# [8] = tested on: VDR:RXRa (NR concentration 270 nM, RXRa partner concentration 90 nM)
# How it was run: as §1
# [9] = tested on: VDR homodimer (NR concentration 270 nM)
# How it was run: as §1
Sequence,PBM binding z-score [1],PBM binding z-score [2],PBM binding z-score [3],PBM binding z-score [4],PBM binding z-score [5],PBM binding z-score [6],PBM binding z-score [7],PBM binding z-score [8],PBM binding z-score [9]
GCAAACAGGTGAAACGCAGGTAACTCAGGGTGGC,0.0626,0.796,0.0633,-0.459,0.616,1.52,-0.516,-0.424,-0.658
CCTATTAGTTGTCCATAAGGGCAACCGAAGCTCG,1.81,1.01,0.8,0.67,0.161,1.8,1.64,0.958,1.07
CAAACTGGGTCAAAGGTCAAAGTCGAGCCAACCA,5.2,8.56,7.31,2.55,10.1,4.51,1.31,6.65,3.12
ACAGACAGGTGATGAAGATAACTCAGGCTATCAT,0.036,0.0914,0.567,-0.415,0.164,0.061,-0.111,-0.422,-0.302
GCTTACGGTTCAAAGGTTATAGCATGAATAGAAT,1.54,3.57,1.39,2.62,7.16,2.59,0.09,4.41,2.52
ATCTCTAGGTAAAGTTGAGTGAAAGATCGATAGA,-0.112,0.406,0.593,-0.00419,0.495,0.689,-0.246,0.152,0.103
CCTTACGGGTCACTGACCGGTTATAGCATTTGGA,3.25,5.43,4.56,1.45,4.82,2.56,0.389,3.34,0.995
CGTCAAAGTTCAAGGAAACGTAACAGAAAGCAGC,3.35,4.85,5.68,4.06,3.84,1.49,-0.29,3.29,2.61
CCTAGTTGGTCAGGAGGTGACACACCGGATATGA,1.48,1.12,1.22,-0.691,0.768,1.18,0.64,0.277,0.232
AGAACGAGGTTATTAAGATCAGGGAATTGCGGTC,0.861,0.912,0.734,1.68,1.82,1.65,0.227,2.38,1.33
GGAACGAGGGTATTCGAGTTGATAGCATGGCGAT,-0.529,-0.0783,0.118,0.869,0.0441,1.82,-1.03,1.18,0.63
CCTAGCAGGCCAGCGTCACTCAAGCATTTCGCTT,-0.555,-0.553,-0.578,-0.0144,-0.744,-0.634,-0.783,-0.645,-0.635
GCTATTAGTTGAAAGGGCACCCGAATGATTCTCG,1.78,1.18,1.03,1.06,1.43,0.64,0.229,0.313,0.843
GCAGACAGGTGATACGCAGGTAACTCAGGGTGGC,-0.38,-0.066,-0.0165,-0.589,0.293,0.561,-0.509,-0.655,-0.5
ACTATTAGTTGAGACGAGGGCCACCGATAGGTTG,0.318,0.392,0.514,0.0416,0.26,-0.0155,-0.379,-0.293,-0.0608
CCAGACAGGTAAGAAGGTAACTCAGCCTCGATTA,-0.0494,0.201,0.207,-0.00945,0.0209,0.0122,0.113,0.00354,-0.0609
CACGAAAGGTCGGTTGAGGTGAGTATACGGATAA,2.56,2.89,3.15,0.785,2.36,5.03,1.69,2.37,0.932
AGTCAAAGTTCACCTAGGTAACGTAAGATATGCT,4.16,5.65,6.29,4.26,4.86,3.51,0.406,4.74,3.86
CGTCCAAGGTCAATGCTACGTCAGTGAAAGCATT,4.04,5.67,6.18,3.58,4.83,3.53,1.75,3.53,2.18
ATCTCTAGGTAACCAAGTTCGGTGAATGCCGAAC,0.477,0.289,0.0649,0.0543,0.189,0.968,0.803,1.83,1.13
ATCTCTAGGTAAAAGTTCAATGAATCCCGAGGAT,3,2.3,2.41,1.29,2.4,1.71,0.132,2.25,2.73
TCTATTAGGTGATTAGGGCAACCGAAACAGCGGA,1.1,1.09,1.02,0.665,0.927,1.24,0.68,0.268,0.277
TCGAGTAGGTTAGGGGCATTCACAATGGCGTCGA,0.776,0.234,0.502,0.518,0.424,1.06,0.276,0.522,1.04
ACTATTAGTTGAGACGAGCGCAACCGATAGGTTG,-0.567,-0.546,0.138,-0.188,-0.211,-0.381,-0.708,-0.385,-0.0904
ATCTCGAGGTAACCAAGTTCAGTGAATGCCGAAC,1.62,0.86,1.02,0.865,0.825,2.41,0.867,5.47,3.01
ATCTCTAGGTAACAACTTCAGTGAAAGAGAGGAC,0.514,0.787,0.752,-0.232,0.536,1.14,0.654,0.366,0.576

Sequence,PBM binding z-score [1],PBM binding z-score [2],PBM binding z-score [3],PBM binding z-score [4],PBM binding z-score [5],PBM binding z-score [6],PBM binding z-score [7],PBM binding z-score [8],PBM binding z-score [9]
AGAATGAGGTTAAGATCACGGAAACAGAATACAT,0.84,2.33,1.81,0.924,2.92,2.47,0.742,1.41,0.686
AGAATGAGGGTATTAAGATCAGGGAATTGCGGTC,0.61,0.0247,0.0754,0.633,0.379,0.534,0.27,0.128,0.315
TCTGCTAGGTCAATTGGTCAGCTAACGAGCTGCC,2.93,3.91,4.34,1.21,2.09,2.3,-0.00918,0.925,-0.473
CGTCGAAGGTCAAGGTCAGTGAAAGAGACTCGAA,5.05,6.76,7.33,2.59,6.08,3.98,2.07,4.25,1.98
CGTCCAAGGTCAGCAGGTCAGTGAGAGCGACGTG,5.13,6.35,6.67,2.46,5.29,4.01,2.56,,1.93
AATACAGGGCCATCGTAGGCCAGAGTACGCACAG,0.468,0.421,0.993,-0.218,0.0629,1.44,-0.588,-0.126,0.487
TCTGTTAGTTGATTAGGGCAACCGAAACAGCGGA,0.861,0.9,0.978,0.605,0.318,0.839,0.442,0.452,0.324
ATCTCTAGGTAAAAGTGCAGTGAATCCCGAGGAT,0.183,0.363,0.23,-0.0923,0.454,0.235,-0.373,0.00627,0.138
CCTACTGGGCCATTCACAGGTCATTGATCATATG,2.72,2.69,1.66,0.46,1.34,2.01,0.728,1.72,1.17
CAGCCTAGGTCCGGGCCAGTATAGGAGGAACGTT,-0.676,-0.685,-0.755,-1.37,-0.779,-0.819,-1.03,-0.982,-0.835
ATATGTAGGTTAAATCCGGGTCATTCAGGCTATG,3.23,4.91,2.25,1.1,3.3,4.46,2.71,4.63,2.5
AGAATCAGGTTAAGATCAGGGAAACAGAATACAT,0.909,0.705,0.926,0.172,0.786,1.45,0.772,0.3,0.415
ACAGACTGGTGAGTGAAGGTAACTCAGCTGGACG,-0.42,-0.303,-0.112,-0.514,-0.182,0.0338,-0.517,,-0.299
TCGAGTAGGTTAGGGGCATTCATAATGGCGTCGA,0.847,0.406,0.583,0.422,0.801,0.804,0.251,0.655,0.868
TGAATGAGGTTATAAGATCCGGGAACGTTGCAAA,0.199,1.19,0.881,0.792,1.78,1.7,0.151,0.946,0.411
AATACAGGTTCATCGTAGGCCAGAGTACGCACAG,1.46,2.54,1.39,4.66,3.17,3.66,0.0172,4.6,5.45
TCGAGTAGGTCAGTCGGGGCATTCAGCCAACATA,2.3,2.49,3.17,0.903,1.32,2.4,-0.201,5.3,1.42
CAGCCTAGGTCAGGCCCAGTATAGGAGGAACGTT,2.11,2.54,3.21,-0.298,1.14,1.66,0.183,-0.208,-0.788
TAGCCTAGGTCATTCGGGCCAGTATAGTGTCGGC,3.25,3.72,4.17,1.79,3.07,3.16,1.11,3.94,1.49
TCTTGTAGATCAGTAGGTTAAGAAAGCTGGCCAA,0.381,-0.0974,-0.231,0.997,0.365,0.204,0.0296,0.673,0.104
TCTTGTAGATCAGCAGGTTGAGAAAGCTGGCCAA,-0.505,-0.343,-0.727,0.441,0.0477,-0.234,-0.41,0.543,-0.222
CCTGCTAGGTCATGTTCAGCTAATCTACAGTATG,2.65,3.26,3.95,2.42,2.13,2.51,1.08,1.48,0.754
GGAACGAGGGCATTCGAGTTGATAGCCTGGCGAT,0.74,0.929,1.41,3.31,0.739,3.25,-0.752,3.37,3.28
CCTACTGGGCCACGATAGGTCATTGATTCAGTGA,2.93,2.17,2.17,-0.409,1.92,2,-0.0133,1.15,0.0413
AGAATGAGGTTAAGATCAGGGAGACAGAATACAT,1.15,1.94,1.5,1.06,2.49,2.55,0.979,1.24,0.818
TCTAGCAGGCCAGAGGGTGACTCAAGAGGTACGG,0.225,0.176,-0.109,-0.237,0.486,-0.0515,-0.795,-0.421,-0.534
